{
  "source": "paper PMC12136788",
  "binders": {"B1": {"name": "chr5:136977529:136977630:-|3pUTR|ENSG00000152377|msi1|FALSE|unique (ssRNA)", "RNA": "GGGAGUUCUACAGUCCGACGAUCACAAGCCAUCUCUUUCAUUUCUGCUUGAAGCCCCUUGGCUGCAGCAAUCCUGUCUGCCAUAGGUUUCUUCCUUCCUUACCUACUCAAGGGCUUUUUCUAAGGCAUGCACACAUAUCUCCUCAACAGAGGAUUGAGCAUCA"}, "B2": {"name": "chr12:100625254:100625355:+|3pUTR|ENSG00000139354|unk|total|mutant (ssRNA)", "RNA": "GGGAGUUCUACAGUCCGACGAUCAUAUGUAUUAAAUAUGGAGUUCAUAUACCUGCUAAUAUCAACGGUGGUGCUCUUACUAUCCGUUAAUUGCAUUUUGGUUAAAAAAAAAAAAGCAACAGUUUGGCACUUGUCCUACAAAAGCAACAGAGGAUUGAGCAUCA"}, "B3": {"name": "chr3:48857559:48857660:-|3pUTR|ENSG00000178537|unk|total|mutant (ssRNA)", "RNA": "GGGAGUUCUACAGUCCGACGAUCGGCUGAAGGCUGCUCAAGUUCACUUCUGGAUGCUGGAAGCUGUCGUUGAGGAGAAGGAGCCGUAAGCAGAACUAAGCAGUCUUGGAGGGCAAGGGGAGGGGAAUGGUGAGAUCCGAGCCCCAACAGAGGAUUGAGCAUCA"}, "B4": {"name": "chr2:20282997:20283108:-|CDS|ENSG00000055917|unk|total|mutant (ssRNA)", "RNA": "GGGAGUUCUACAGUCCGACGAUCACUAAUCUGCAAUCUAAUUCAUUUUAUGGAAGCAGUUCUUUGACUAACCGCUCCCAGAGCCGUUCUUUAUUUUCUCAUGGACCUGGUCAACCUGGAAGUACAUCUCUUGGCUUUGGAAGUCAACAGAGGAUUGAGCAUCA"}, "B5": {"name": "chr17:10306458:10306629:-|CDS|ENSG00000006788|control|control|control (ssRNA)", "RNA": "GGGAGUUCUACAGUCCGACGAUCCCACCUGGAGCGGAUGAAGAAGAACCUGGAGCAGACGGUGAAGGACCUGCAGCACCGUCUAGAUGAGGCUGAACAACUGGCGCUGAAGGGCGGGAAGAAGCAGAUCCAGAAACUGGAGAACAACAGAGGAUUGAGCAUCA"}, "B6": {"name": "chr1:67413009:67413110:-|3pUTR|ENSG00000142864|unk|total|mutant (ssRNA)", "RNA": "GGGAGUUCUACAGUCCGACGAUCCUGAAUUUUAUCUGUUUUAAAAAUGAACUUCUCCCGCUACACAGAAGUAACAAAUAUGGCCGUCAGUUUUGUAUUCCGAAAUGUAUUGGCCGCAGGGAUGUUUUCAUAAUUUUCAGAGAUCAACAGAGGAUUGAGCAUCA"}, "B7": {"name": "chr18:2804133:2804242:+|3pUTR|ENSG00000101596|unk|FALSE|unique (ssRNA)", "RNA": "GGGAGUUCUACAGUCCGACGAUCGGUUAAAGAGAAAUGACUUUUUAGGAACUAGACUUGAACGUAUAAUUAAUAUGUGGAACUAGUUUGCUUUUAUAAUUCAUUGUAUCAAGAAGGAGUCAUGUUUUAAAUCCAAGGCAUUGACAACAGAGGAUUGAGCAUCA"}, "B8": {"name": "chr7:152122106:152122213:+|3pUTR|ENSG00000178234|unk|FALSE|unique (ssRNA)", "RNA": "GGGAGUUCUACAGUCCGACGAUCAGUGGUUUUUAUCUGAUCAGGAACUUGUCAUGAUUUCCUUUCUUAGACUUCAUAGGAGAUAGUGCUUUAAAAAAAAAAAAAACUUCUAUUAUUUGUUUAGUAUGUUGUAAGUAGAUCAUUCAACAGAGGAUUGAGCAUCA"}, "B9": {"name": "ENSG00000136451:be:win_3801|3pUTR|ENSG00000136451|bound_else_gene|NA|bound_elsewhere_windowed (ssRNA)", "RNA": "GGGAGUUCUACAGUCCGACGAUCACCCCUAAGCUAGAAUGUGGUUGUCAGAACCCUGAAAGUAUUAGUUCUAAAAAAAAAAAGAUAUAUACUAGAAGUAAUUGUUUUAUCAAUUCAUUGUAUAAUAAACAGGAGUGAGACUUCCAACAGAGGAUUGAGCAUCA"}, "B10": {"name": "ENSG00000186472:stop:overlap|stop_codon|ENSG00000186472|stop_codon|NA|stop_codon (ssRNA)", "RNA": "GGGAGUUCUACAGUCCGACGAUCUUUCUUGUAAAUGGAAAUUUUAUCAUGUGUAUAGAUUCUGUAGCAUGCUUUUCUUUAUUUAGUUUUACUUUAUUCCUUUAUUGUUCUGUUUCUUGAUUGUUUGCUUGAUUUGUUUGGUGUCAACAGAGGAUUGAGCAUCA"}, "B11": {"name": "chr8:72021249:72022905:-|three_prime_utr|ENSG00000104321|control|control|control (ssRNA)", "RNA": "GGGAGUUCUACAGUCCGACGAUCGCAGAUAUGUUCAAAUUGGACUGGACUUUGAUGAGAUAUAAUCUCAUUAUUUGAAUGGGUAGAAAAUGAAUUUGCUAGAACACACAUUUUUAAUGAAAAGAAGUAAUAAAUGUAACUAUUCAACAGAGGAUUGAGCAUCA"}, "B12": {"name": "chr7:152122106:152122213:+|3pUTR|ENSG00000178234|unk|total|mutant (ssRNA)", "RNA": "B8 RNA with U67C, A68C, U76C, A77C, U83C, A84C, U121C, A122C, U135C, A136C"}, "B13": {"name": "chr1:67413009:67413110:-|3pUTR|ENSG00000142864|unk|FALSE|unique (ssRNA)", "RNA": "B6 RNA with C83U, C84A, C99U, C100A, C113U, C114A"}, "B14": {"name": "chr3:45823315:45826332:-|three_prime_utr|ENSG00000163818|control|control|control (ssRNA)", "RNA": "GGGAGUUCUACAGUCCGACGAUCUCAGGCAUGUAUUUUGAAAAGCAUUUUGUCAUAUCCCCUCUCCUUAUUUUUCUAAUAUUUAGACUUUGAAUAUUUAGAACUAGAGUUCCUAUUUUCAGCUAGUUGAAAACAGAGAAAACCCAACAGAGGAUUGAGCAUCA"}, "B15": {"name": "chr17:57972098:57972209:-|3pUTR|ENSG00000136451|unk|FALSE|bound_elsewhere (ssRNA)", "RNA": "GGGAGUUCUACAGUCCGACGAUCCUAGAAUGUGGUUGUCAGAACCCUGAAAGUAUUAGUUCUAAAAAAAAAAAGAUAUAUACUAGAAGUAAUUGUUUUAUCAAUUCAUUGUAUAAUAAACAGGAGUGAGACUUCAUUGUAUGACAACAGAGGAUUGAGCAUCA"}, "B16": {"name": "chr17:57972098:57972209:-|3pUTR|ENSG00000136451|unk|total|mutant (ssRNA)", "RNA": "B15 RNA with U25C, A26C, U56C, A57C, U83C, A84C"}, "B17": {"name": "ENSG00000136451:be:win_3751|3pUTR|ENSG00000136451|bound_else_gene|NA|bound_elsewhere_windowed (ssRNA)", "RNA": "GGGAGUUCUACAGUCCGACGAUCCUCCACAGUGGUCCAAGGAGCAGUCCUCAGUGGGGGCAGGUGUGGGCCCUACCCCUAAGCUAGAAUGUGGUUGUCAGAACCCUGAAAGUAUUAGUUCUAAAAAAAAAAAGAUAUAUACUACAACAGAGGAUUGAGCAUCA"}, "B18": {"name": "chr2:112659350:112659462:+|CDS|ENSG00000144136|unk|FALSE|unique (ssRNA)", "RNA": "GGGAGUUCUACAGUCCGACGAUCCUUGCCAAGGUGGGAGAUUGCAUGGGAGACUCCGGUGACAAACCCUUAAGGCGCAAUAAUAGCUAUACUUCCUAUACCAUGGCAAUAUGUGGCAUGCCUCUGGAUUCAUUCCGUGCCAAACAACAGAGGAUUGAGCAUCA"}, "B19": {"name": "chr12:49763637:49763739:+|3pUTR|ENSG00000139644|msi1_unk|total|mutant (ssRNA)", "RNA": "GGGAGUUCUACAGUCCGACGAUCAUGUGUAUCAAGGUACAGCAUCGCCGGGUUCCCCUAAACUUGCCCUGUUUUUGUUUUUUCCGUUUGUUAUCCCCUUACUGAGCGGCCUCUACCCGGUGGCUGUGAUUAAAUGUCCCAAGCCAACAGAGGAUUGAGCAUCA"}, "B20": {"name": "chr20:17613772:17613873:-|3pUTR|ENSG00000125844|unk|total|mutant (ssRNA)", "RNA": "GGGAGUUCUACAGUCCGACGAUCAGCCCCGUGGGUGUGUGGGAGGCCGGGCGCUCUGGGGUCUGUCUGUCAGUGCAAUCGUUCCGUGUUUUUUCAGUGGGGCGGGGCGGGAAGCGGGUGGGACCGGGCAGCCAGUUCUCAAAGCAACAGAGGAUUGAGCAUCA"}, "B21": {"name": "chr4:48851844:48851957:+|CDS|ENSG00000109180|unk|FALSE|unique (ssRNA)", "RNA": "GGGAGUUCUACAGUCCGACGAUCAUAUGACUCAAGUGUGAGUGGUCAAUCAUCUUUUGUGACAUCCCCAGCAGCAGACAACAUAGAAAUGCUUCCUCAUUAUGAGCCAAUUCCAUUCAGUUCUUCUAUGAAUGAAUCUGCUCCCAACAGAGGAUUGAGCAUCA"}, "B22": {"name": "ENSG00000107863:be:win_2201|CDS|ENSG00000107863|bound_else_gene|NA|bound_elsewhere_windowed (ssRNA)", "RNA": "GGGAGUUCUACAGUCCGACGAUCCUGUCAUCCUAAGGGAAAAACCUCCAUCUGGACGCCAGACACCGCAGCCUUUAAGGCAUCAGUCUUACAUCUUGGCAGUAAAUGACCAGGAGACCGGGUCAGACACUACCUGCUGGCUGCCAACAGAGGAUUGAGCAUCA"}},
  "note": "Changes are numbered by the printed parent chain. In all, about 5,800 sequences were measured (“enrichment r”: median about 0.54, highest 2% from about 16 on). The list comes from a sample in which the highest values are over-represented; it also holds similar and randomly drawn sequences.",
  "data": [
    {"molecular_target": "MSI1 full-length (mouse, UniProt Q61474 1-362)", "sequence (Q61474 whole entry)": "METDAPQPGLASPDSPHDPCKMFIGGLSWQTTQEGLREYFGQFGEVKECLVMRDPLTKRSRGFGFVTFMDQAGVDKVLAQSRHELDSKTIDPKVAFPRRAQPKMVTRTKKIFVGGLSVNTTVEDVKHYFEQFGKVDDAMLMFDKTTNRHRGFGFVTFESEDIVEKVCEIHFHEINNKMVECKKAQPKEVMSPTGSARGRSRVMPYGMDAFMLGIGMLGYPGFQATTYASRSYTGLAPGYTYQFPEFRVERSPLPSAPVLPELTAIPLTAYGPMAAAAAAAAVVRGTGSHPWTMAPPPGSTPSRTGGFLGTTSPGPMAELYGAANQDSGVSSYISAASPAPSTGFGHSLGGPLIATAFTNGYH", "assay": "nsRBNS (natural sequence RNA bind-n-seq); RBNS binding buffer (assumed for nsRBNS): 25 mM Tris pH 7.5, 150 mM KCl, 3 mM MgCl2, 0.01% Triton X-100, 500 ug/ml BSA, 20 U/ml SUPERase-In, 4 C; UNK is unkempt and MSI1 is Musashi-1; names of the RNAs are library labels; protein concentration not given here; high values mean tight binding", "units": {"binding signal": "enrichment R"}, "values": [
      {"binder": "B1", "binding signal": 0.506},
      {"binder": "B2", "binding signal": 0.371},
      {"binder": "B3", "binding signal": 0.595},
      {"binder": "B4", "binding signal": 0.305},
      {"binder": "B5", "binding signal": 0.485},
      {"binder": "B6", "binding signal": 0.413},
      {"binder": "B7", "binding signal": 1.24},
      {"binder": "B8", "binding signal": 20.2},
      {"binder": "B9", "binding signal": 16.4},
      {"binder": "B10", "binding signal": 0.35},
      {"binder": "B11", "binding signal": 2.75},
      {"binder": "B12", "binding signal": 1.74},
      {"binder": "B13", "binding signal": 41.4},
      {"binder": "B14", "binding signal": 5.79},
      {"binder": "B15", "binding signal": 29.3},
      {"binder": "B16", "binding signal": 0.711},
      {"binder": "B17", "binding signal": 1.89},
      {"binder": "B18", "binding signal": 0.737},
      {"binder": "B19", "binding signal": 0.481},
      {"binder": "B20", "binding signal": 0.811},
      {"binder": "B21", "binding signal": 0.341},
      {"binder": "B22", "binding signal": 0.283}
    ]}
  ]
}
